Test results from PubChem BioAssay.
Where “and” joins values, the source holds several entries; their conditions need not be identical. Equal values may be shown once. Calls of active or inactive are those of the source. Rule as the data show it, unless noted: active = inhibition above about 80%; inactive = the rest.

Assays:
[1] = CRL2098 osteosarcoma cell growth inhibition, synergistic combos for chromothripsis tumors, BGB or cisplatin IC20 combos (AID 1671454); details: CRL2098 osteosarcoma cells, drug combinations, stronger effect = higher value;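 also: cells exposed for 96 h before readout; 0% = vehicle DMSO and 100% = killing by high DMSO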
[2] = HD-MB03 medulloblastoma cell growth inhibition, synergistic combos for chromothripsis tumors, BGB or cisplatin IC20 combos (AID 1671455; in the data active = inhibition above about 83%;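 also: 0% = vehicle DMSO and 100% = high DMSO as cytotoxic control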); details: HD-MB03 medulloblastoma cells, stronger effect = higher value
[3] = UWB1.289 ovarian carcinoma cell growth inhibition, synergistic combos for chromothripsis tumors, BGB or cisplatin combos (AID 1671456); details: UWB1.289 ovarian carcinoma cells, stronger effect = higher value;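 also: cells exposed to compound for four days; 0% = vehicle DMSO and 100% = killing by high DMSO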
[4] = LFS_MB_2R medulloblastoma cell growth inhibition, synergistic combos for chromothripsis tumors, cisplatin combos (AID 1671457); details: LFS_MB_2R medulloblastoma cells, stronger effect = higher value;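 also: cells exposed to compound for four days before readout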
[5] = MDA-MB-436 breast carcinoma cell growth inhibition, synergistic combos for chromothripsis tumors, BGB or cisplatin combos (AID 1671458; call rule not given here;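 also: cells exposed for 96 hours; 0% = vehicle DMSO and 100% = killing by high DMSO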); details: MDA-MB-436 breast carcinoma growth inhibition, drug combinations, stronger effect = higher value
[6] = UWB1.289_BRCA1 ovarian cancer growth, cell-based, BGB or cisplatin combinations (AID 1671459); details: UWB1.289 BRCA1 ovarian carcinoma, drug combinations, stronger effect = higher value
[7] = human astrocyte viability loss, single and combined drugs, cytotoxicity control for chromothriptic childhood tumor combination screen, cell-based, BGB or cisplatin IC20 combos (AID 1671460); details: Human astrocytes, drug combinations, stronger effect = higher value;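 also: cells exposed to compounds for 96 hours before viability readout; 0% = vehicle and 100% = killing control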
[8] = growth inhibition of BT084 medulloblastoma cells, cell-based, ICGC_MB145, cisplatin and BGB IC40 combos (AID 1671461); details: drug combinations, stronger effect = higher value;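 also: cells exposed to drugs for 96 hours; 0% = vehicle DMSO and 100% = high DMSO full killing control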
[9] = growth inhibition of RCMB18 medulloblastoma cells, cell-based, cisplatin and BGB IC40 combos (AID 1671462); details: stronger effect = higher value;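 also: cells exposed to compound for four days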
[10] = growth inhibition of CRL1545 osteosarcoma cells, cell-based, cisplatin and BGB IC20 combos (AID 1671464); details: stronger effect = higher value;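 also: cells exposed to compound for 96 hours before readout; 0% = vehicle DMSO and 100% = high DMSO killing control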
[11] = LFS_MB_P medulloblastoma growth inhibition, cell-based, chromothripsis tumors, cisplatin or BGB combos (AID 1671449); details: LFS_MB_P medulloblastoma cells;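 also: cells exposed for 96 hours; 0% = vehicle DMSO and 100% = killing by high DMSO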
[12] = HDN33 neuroblastoma growth inhibition, cell-based, chromothripsis tumors, cisplatin or BGB combos (AID 1671450); details: HDN33 neuroblastoma cells, stronger effect = higher value;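 also: cells exposed to compound for four days; 0% = vehicle DMSO and 100% = cell killing by high DMSO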
[13] = ICB984 medulloblastoma cell growth inhibition, synergistic combos for chromothripsis tumors, cisplatin or BGB combos (AID 1671451; call rule not given here;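 also: cells exposed for 96 hours before readout; 0% = vehicle DMSO and 100% = killing by high DMSO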); details: ICB984 medulloblastoma cells, drug combinations, stronger effect = higher value
[14] = LFS_MB_1R medulloblastoma cell growth inhibition, synergistic combos for chromothripsis tumors, cisplatin or BGB combos (AID 1671452); details: LFS_MB_1R medulloblastoma cells, stronger effect = higher value;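 also: cells exposed for 96 hours before readout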
[15] = HTB85 osteosarcoma cell growth inhibition, synergistic combos for chromothripsis tumors, BGB or cisplatin IC20 combos (AID 1671453); details: HTB85 osteosarcoma cells, drug combinations, stronger effect = higher value;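 also: cells exposed for 96 hours before readout; 0% = vehicle DMSO and 100% = high DMSO killing control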
[16] = measured here: combination with BGB at IC20, at 0.5 µM
[17] = measured here: combination with cisplatin at IC20, at 0.5 µM
[18] = measured here: combo with BGB at IC20, at 0.5 µM
[19] = measured here: combo with cisplatin at IC20, at 0.5 µM
[20] = measured here: inhibition with BGB combination, at 0.05 µM
[21] = measured here: inhibition with cisplatin combination, at 0.05 µM
[22] = measured here: combination with cisplatin, at 0.5 µM
[23] = measured here: combination with cisplatin, at 5 µM
[24] = measured here: BGB combination, at 0.5 µM
[25] = measured here: BGB combination, at 5 µM
[26] = measured here: cisplatin combination, at 0.5 µM
[27] = measured here: cisplatin combination, at 5 µM
[28] = BGB combination, concentration series, at 5 µM
[29] = cisplatin combination, concentration series, at 5 µM
[30] = measured here: combo with BGB IC20, at 0.5 µM
[31] = measured here: combo with cisplatin IC20, at 0.5 µM
[32] = cisplatin combination, at 0.5 µM
[33] = measured here: BGB IC40 combination 0.05 uM, at 0.05 µM
[34] = measured here: BGB IC40 combination, at 0.05 µM
[35] = measured here: with BGB IC20 combination, at 0.5 µM
[36] = measured here: with cisplatin IC20 combination, at 0.5 µM
[37] = measured here: combination with BGB IC40, at 0.05 µM

SMILES: CCCCNNC(=O)c1ccc(Br)cc1
- inhibition ([1]; at 0.5 µM): -42.1% (inactive) and -78.1% (inactive)
- inhibition [1, 16]: -11% and -84.3%
- inhibition [1, 17]: -47% and -80.1%
- inhibition ([2]; at 0.5 µM): -7.76% (inactive) and -11.7% (inactive)
- inhibition [2, 18]: -11.6% and -15%
- inhibition [2, 19]: -8.41% and -15%
- inhibition ([3]; at 0.5 µM): -8.32% (inactive) and -3.86% (inactive)
- inhibition [3, 20]: -23.9% and -19.8%
- inhibition [3, 21]: -10.7% and -18.7%
- inhibition ([4]; at 0.5 µM): -9.05% (inactive) and -20.7% (inactive)
- inhibition [4, 22]: -22% and -6.47%
- inhibition [4, 23]: -14.2% and 13.9%
- inhibition ([5]; at 0.5 µM): -12.3% (inactive) and -16% (inactive)
- inhibition [5, 24]: -20.8% and -8.47%
- inhibition [5, 25]: -14.9% and -12.9%
- inhibition [5, 26]: -6.74% and -30.9%
- inhibition [5, 27]: -0.941% and -3.8%
- inhibition [6, 28]: 6.4% and 33.8%
- inhibition ([6]; at 0.5 µM): -7.63% (inactive) and -13.8% (inactive)
- inhibition [6, 29]: 26% and 52.3%
- inhibition ([7]; at 0.5 µM): 8.76% (inactive) and -0.16% (inactive)
- inhibition [7, 30]: 10.6% and 7.19%
- inhibition [7, 31]: 16.8% and 11.7%
- inhibition ([8]; at 0.5 µM): -6.87% (inactive) and -6.41% (inactive)
- inhibition [8, 32]: -5.88% and 9.41%
- inhibition ([8]; cisplatin combination, at 5 µM): 5.88% and 9.57%
- inhibition [8, 33]: -2.71% and -30.8%
- inhibition ([8]; single agent, at 5 µM): 3.58% and 5.96%
- inhibition ([9]; at 0.5 µM): -14.6% (inactive) and -4.43% (inactive)
- inhibition ([9]; cisplatin combo, at 5 µM): -8.38% and 43.4%
- inhibition [9, 34]: -7.86% and -8.38%
- inhibition [9, 22]: -0.38% and 8.6%
- inhibition ([9]; single agent, at 5 µM): -15.8% and 24%
- inhibition ([10]; at 0.5 µM): -8.18% (inactive) and -0.65% (inactive)
- inhibition [10, 35]: -10.3% and -18.8%
- inhibition [10, 36]: -7.12% and 6.96%
- inhibition ([10]; single agent, at 0.05 µM): -17.3% and -29.7%
- inhibition ([10]; single agent, at 5 µM): -21.8% and -15.7%

SMILES: C[n+]1ccc(-c2c3nc(c(-c4cc[n+](C)cc4)c4ccc([nH]4)c(-c4cc[n+](C)cc4)c4nc(c(-c5cc[n+](C)cc5)c5ccc2[nH]5)C=C4)C=C3)cc1
- inhibition ([11]; at 0.5 µM, stronger effect = higher value): -16.4% (inactive)
- inhibition ([11]; measured here: combination with BGB IC20, at 0.005 µM): 4.93%
- inhibition ([11]; measured here: combination with BGB IC40, at 0.005 µM): -7.27%
- inhibition [11, 37]: 5.45%
- inhibition ([11]; measured here: combination with cisplatin, at 0.5 µM, stronger effect = higher value): -7.43%
- inhibition ([11]; measured here: combination with cisplatin, at 5 µM, stronger effect = higher value): 6.44%
- inhibition ([12]; BGB combo, at 5 µM): -33%
- inhibition ([12]; at 0.5 µM): -31.4% (inactive)
- inhibition ([12]; cisplatin combo, at 5 µM): -48.7%
- inhibition [12, 35]: -41%
- inhibition [12, 36]: -34.4%
- inhibition ([12]; single agent, at 5 µM): -48.2%
- inhibition ([13]; BGB IC20 combo, at 0.005 µM): -7.96%
- inhibition ([13]; BGB IC40 combo, at 0.005 µM): -38.9%
- inhibition ([13]; BGB IC40 combo, at 0.05 µM): -28.5%
- inhibition ([13]; at 0.5 µM): -22.5% (inactive)
- inhibition ([13]; cisplatin combo, at 0.05 µM): -33.6%
- inhibition ([13]; cisplatin combo, at 0.5 µM): -35.2%
- inhibition ([13]; cisplatin combo, at 5 µM): -30.8%
- inhibition ([13]; measured here: 5 uM single agent, at 5 µM): -3.94%
- inhibition ([14]; at 0.5 µM): -33.2% (inactive)
- inhibition [14, 37]: -38.7%
- inhibition [14, 22]: -36.8%
- inhibition [14, 23]: -24.6%
- inhibition ([15]; at 0.5 µM): -31.3% (inactive)
- inhibition ([15]; measured here: with BGB IC20, at 0.5 µM): -48.7%
- inhibition ([15]; measured here: with BGB IC20, at 5 µM): -28.8%
- inhibition ([15]; measured here: with cisplatin IC20, at 0.5 µM): -29.2%
- inhibition ([15]; measured here: with cisplatin IC20, at 5 µM): 1.2%
- inhibition ([15]; single agent, at 5 µM): -24.3%
- inhibition ([1]; at 0.5 µM): -75.6% (inactive)
- inhibition [1, 16]: -55.7%
- inhibition [1, 17]: -59.6%
- inhibition ([2]; at 0.5 µM): -18.1% (inactive)
- inhibition [2, 18]: -21.5%
- inhibition [2, 19]: -12.4%
- inhibition ([3]; at 0.5 µM): -15% (inactive)
- inhibition [3, 20]: -39.4%
- inhibition [3, 21]: -10%
- inhibition ([4]; at 0.5 µM): -18.1% (inactive)
- inhibition [4, 22]: -16.6%
- inhibition [4, 23]: -12.4%
- inhibition ([5]; at 0.5 µM): -9.73% (inactive)
- inhibition [5, 24]: -10.7%
- inhibition [5, 25]: -18%
- inhibition [5, 26]: -7.22%
- inhibition [5, 27]: -11.9%
- inhibition [6, 28]: -36.3%
- inhibition ([6]; at 0.5 µM): -17.4% (inactive)
- inhibition [6, 29]: -6.54%
- inhibition ([7]; at 0.5 µM): -1.53% (inactive)
- inhibition [7, 30]: 4.28%
- inhibition [7, 31]: 3.89%
- inhibition ([8]; at 0.5 µM): -2.03% (inactive)
- inhibition [8, 32]: -16.4%
- inhibition ([8]; cisplatin combination, at 5 µM): 4.22%
- inhibition [8, 33]: -24.6%
- inhibition ([8]; single agent, at 5 µM): -14.3%
- inhibition ([9]; at 0.5 µM): -13.6% (inactive)
- inhibition ([9]; cisplatin combo, at 5 µM): 1.63%
- inhibition [9, 34]: -15.7%
- inhibition [9, 22]: -4.98%
- inhibition ([9]; single agent, at 5 µM): -32.1%
- inhibition ([10]; at 0.5 µM): -40.2% (inactive)
- inhibition [10, 35]: -36.3%
- inhibition [10, 36]: -42.2%
- inhibition ([10]; single agent, at 0.05 µM): -36.8%
- inhibition ([10]; single agent, at 5 µM): 45%
